# Reference: ChEMBL document CHEMBL1157539, “Thousands of chemical starting points for antimalarial lead identification” (Nature, 2010)
# Key:
# Plasmodium falciparum [1] = assay: GSK_TCMDC: Inhibition of Plasmodium falciparum 3D7 in whole red blood cells, using parasite LDH activity as an index of growth. Test compounds present at 2uM; assay type: functional
# Plasmodium falciparum [2] = assay: GSK_TCMDC: Inhibition of Plasmodium falciparum Dd2 in whole red blood cells, using parasite LDH activity as an index of growth. Test compounds present at 2uM; assay type: functional
SMILES,Inhibition (Plasmodium falciparum [1]),Inhibition (Plasmodium falciparum [2])
Cc1[nH]c(C)c(-c2ccc(Oc3cccc(C(F)(F)F)c3)cc2)c(=O)c1Br,99%,97%
Cc1[nH]c(C)c(-c2ccc(Oc3ccccc3)cc2)c(=O)c1Br,96%,97%
CCC1=C(CC2NCCc3cc(OC)c(OC)cc32)CC2c3cc(OC)c(OC)cc3CCN2C1 (stereo unspecified) [DIHYDROEMETINE],100%,100%
Cc1nc2nc(N)nc(N)c2c(C)c1Cc1ccc([N+](=O)[O-])cc1.Cl,98%,11%
Nc1nc(N)c2c3c(ccc2n1)CCC3,92%,2%
COc1cccc2c(O)c(CNC3CCCCC3)ccc12.Cl,100%,98%
CCc1cc(COc2ccc(CNCCC(C)C)cc2I)c(OCc2ccccc2)c(COc2ccc(CNCCC(C)C)cc2I)c1.Cl,89%,15%
COc1ccc2c(c1CCNCCCCNCCc1c(OC)ccc3c1CCCC3)CCCC2.CS(=O)(=O)O,100%,25%
Cl.Nc1ccncc1C(=O)NCCCCN1CCN(c2nsc3ccccc23)CC1,100%,9%
CCN(Cc1cccc2ccccc12)c1ccc2nc(N)nc(N)c2c1.Cl,100%,100%
Cc1nc(C)c(-c2ccc(Oc3ccc(OC(F)(F)F)cc3)cc2)c(OC(=O)c2ccccc2)c1Cl,97%,97%
CCC(C(C)C)n1ccc2c3c(N)nc(N)nc3ccc21 (stereo unspecified),95%,95%
N=C(N)NC(=O)Nc1cc(Br)c(Cl)c(C(F)(F)F)c1,100%,91%
